Here are results for 6 compounds from PubChem BioAssay (NCI).

Each structure is given as a SMILES string. About 83,000 compounds went through this panel and 20% of them were active in at least one assay; those are over-represented in the sample as a whole.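 Single-concentration screen, 48 h exposure, 96-well plates. Endpoint: percent growth. Below 10 = active.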 Unmarked numbers belong to inactive results. Active and inactive are the calls of the source.

Among the test systems are NCI-H23 lung; NCI-H226 lung; NCI-H322M lung; HOP-62 NSCLC; NCI-H460 lung; NCI-H522 lung; A549/ATCC NSCLC; 786-0 renal; COLO 205 colon; DU-145 prostate; K-562 leukemia; MALME-3M melanoma; MDA-MB-231 breast; RXF 393 renal; SF-268 CNS; SF-295 CNS; SF-539 CNS; UACC-257 melanoma; M14 melanoma.
What all share (assay): NCI-60 one-dose screen, 48 h (100 = growth as untreated, 0 = no growth, -100 = all killed)
Settings in all cases: 10 µM unless noted

As to `C/C(=N\NC(=O)CSc1nc2ccccc2c(=O)n1CCc1ccc(S(N)(=O)=O)cc1)c1ccc(Br)cc1`, the growth in the experiment with NCI-H23 lung was 60.4%; with NCI-H226 lung, 95.2%; in the experiment on NCI-H322M lung it was 97.2%; with HOP-62 NSCLC, 77.4%; in the experiment with NCI-H460 lung, 30.8%; with NCI-H522 lung, 62.5%. Also, the growth in the experiment with A549/ATCC NSCLC was 47.3%; in the experiment on 786-0 renal, 49.8%; in the experiment with COLO 205 colon it was 93.6%; with DU-145 prostate it was 99%; in the experiment with K-562 leukemia, 54.3%; in the experiment with MALME-3M melanoma it was 54.4%. The growth with MDA-MB-231 breast is 36.9%; with RXF 393 renal, 99.1%; in the experiment with SF-268 CNS it was 99.4%; with SF-295 CNS it was 89.9%; in the experiment on SF-539 CNS, 83.1%; in the experiment on UACC-257 melanoma, 83.3%. Besides, in the experiment on M14 melanoma, the growth was 70.3%.
Regarding `CC[C@H](C)[C@H](N)C(=O)O`, the growth with NCI-H23 lung is 111%; with NCI-H226 lung, 96.5%; in the experiment on NCI-H322M lung, 96.9%; in the experiment on HOP-62 NSCLC it was 102%; in the experiment with NCI-H460 lung, 108%; in the experiment with NCI-H522 lung, 101%. For the same compound, the growth with A549/ATCC NSCLC is 103%; in the experiment on 786-0 renal, 112%; with COLO 205 colon, 103%; in the experiment with DU-145 prostate, 106%; with K-562 leukemia it was 122%; in the experiment on MALME-3M melanoma, 103%. Moreover, the growth in the experiment on MDA-MB-231 breast is 97.7%; in the experiment on RXF 393 renal, 96.8%; with SF-268 CNS, 105%; in the experiment on SF-295 CNS it was 104%; in the experiment on SF-539 CNS it was 100%; with UACC-257 melanoma, 119%. In addition, the growth in the experiment with M14 melanoma was 105%.
For the compound `CO[C@H](C(=O)[C@@H](O)[C@@H](C)O)[C@@H]1Cc2cc3cc(O[C@H]4C[C@@H](O[C@H]5C[C@@H](O)[C@H](O)C(C)O5)[C@H](O)C(C)O4)c(C)c(O)c3c(O)c2C(=O)[C@H]1O[C@H]1C[C@@H](O[C@H]2C[C@@H](O[C@H]3C[C@](C)(O)C(=O)C(C)O3)[C@@H](O)C(C)O2)[C@H](O)C(C)O1` (some centres undefined), the growth was -7.26% (active) in the experiment on NCI-H23 lung; 1.78% (active) in the experiment on NCI-H226 lung; 7.31% (active) in the experiment on NCI-H322M lung; -2.07% (active) in the experiment on HOP-62 NSCLC; 4.88% (active) with NCI-H460 lung; -31.9% (active) in the experiment with NCI-H522 lung. Also, the growth in the experiment on A549/ATCC NSCLC was 4.12% (active); with 786-0 renal, 4.11% (active); with COLO 205 colon, -52.4% (active); in the experiment on DU-145 prostate, 9.76% (active); in the experiment on K-562 leukemia, 9.26% (active); in the experiment on MALME-3M melanoma, -26.8% (active). Further, the growth in the experiment on MDA-MB-231 breast was 10.6%; in the experiment on RXF 393 renal, -54.2% (active); with SF-268 CNS, 16.4%; with SF-295 CNS, 6.84% (active); in the experiment with SF-539 CNS it was 0.369% (active); in the experiment with UACC-257 melanoma, -27.4% (active). Also, the growth with M14 melanoma was -27% (active).
`CN1CCC2(CC1)N=C(SCC(=O)Nc1cnc3ccccc3c1)C(c1ccc(Br)cc1)=N2`: the growth with NCI-H23 lung is 63.5%; in the experiment with NCI-H226 lung, 57.6%; in the experiment with NCI-H322M lung, 50.8%; in the experiment with HOP-62 NSCLC, 38.9%; with NCI-H460 lung, 3.34% (active); with NCI-H522 lung, -17.5% (active). Also, the growth with A549/ATCC NSCLC is 24.2%; in the experiment on 786-0 renal, -81.7% (active); in the experiment with COLO 205 colon, -76.2% (active); in the experiment on DU-145 prostate, 21.8%; in the experiment on K-562 leukemia, -61.5% (active); in the experiment with MALME-3M melanoma it was -75.5% (active). Further, the growth in the experiment with MDA-MB-231 breast was -40.5% (active); in the experiment with RXF 393 renal, 24.3%; in the experiment with SF-268 CNS, 35.9%; with SF-295 CNS, 28%; in the experiment with SF-539 CNS it was 51.6%; in the experiment on UACC-257 melanoma, -61.2% (active). In the experiment on M14 melanoma, the growth is -83.8% (active).
Take `N/C(=C\C(=O)n1nc(-c2ccccc2)cc1N)c1ccccc1`: the growth with NCI-H23 lung is 58.3%; with NCI-H226 lung it was 73.4%; in the experiment with NCI-H322M lung it was 65.4%; in the experiment on HOP-62 NSCLC, 64%; in the experiment with NCI-H460 lung, 36%; in the experiment on NCI-H522 lung, -22.3% (active). The growth is 55.1% in the experiment on A549/ATCC NSCLC; 65% in the experiment on 786-0 renal; 41.6% in the experiment with COLO 205 colon; 58.2% with DU-145 prostate; 25.6% in the experiment on K-562 leukemia; 42.6% in the experiment on MALME-3M melanoma. Further, the growth with MDA-MB-231 breast is 51.5%; in the experiment on RXF 393 renal it was 77.2%; in the experiment on SF-268 CNS, 63.8%; in the experiment on SF-295 CNS it was 44.5%; with SF-539 CNS, 59.4%; in the experiment with UACC-257 melanoma, 58.3%. Besides, the growth in the experiment on M14 melanoma is 31.6%.
Consider `CCCCCCCC/C=C\CCCCCCCC(=O)OCCCCCC`, for which the growth with NCI-H23 lung is 98.4%; with NCI-H226 lung it was 94.7%; in the experiment on NCI-H322M lung, 111%; in the experiment with HOP-62 NSCLC it was 121%; in the experiment on NCI-H460 lung, 111%; in the experiment on NCI-H522 lung, 104%. The growth in the experiment on A549/ATCC NSCLC is 90.6%; in the experiment on 786-0 renal, 105%; with COLO 205 colon, 124%; in the experiment on DU-145 prostate it was 103%; with K-562 leukemia, 100%; with MALME-3M melanoma, 120%. Besides, the growth in the experiment with MDA-MB-231 breast is 136%; in the experiment with RXF 393 renal it was 104%; with SF-268 CNS it was 108%; in the experiment on SF-295 CNS, 95.6%; with SF-539 CNS, 109%; in the experiment with UACC-257 melanoma, 95.7%. In the experiment on M14 melanoma, the growth is 112%.
